Activity calls are given as the source filed them. Unless noted, the rule behind the calls is not given here.

Experiment [1] in a line: compounds binding Alexa647 anti-His antibody – biochemical, small-molecule microarray, 635 nm fluorescence, artefact control for SMM control protein annotation, primary screen (AID 1128).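 Note: score merges feature fluorescence with signal-to-noise for each printed compound spot.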 The settings on record: higher = more signal.
For experiment [2], the system named is Human papillomavirus type 1a E7 protein (residues 1-88). The experiment is described as follows: HPV1a E7 small-molecule binders, primary screen, biochemical, small-molecule microarray, residues 1-88, 635 nm (AID 1129). The settings on record: small-molecule microarray binding, fluorescence 635 nm; higher = more signal.
Experiment [3] deals with Focal adhesion kinase 1 (Homo sapiens) (UniProt Q05397). The experiment is described as follows: PTK2 protein binding on printed compound slides – biochemical, small-molecule microarray, 635/667 nm fluorescence, BSA, DTT, primary screen (AID 1130).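 Note: composite of spot emission at 667 nm and signal to noise over triplicate slides.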 As to conditions: 635 nm fluorescence, higher = more signal.
Experiment [4] concerns Fibrinogen (Alexa647-labelled). The experiment can be described thus: Alexa647-fibrinogen binding to printed small molecules – biochemical, small-molecule microarray, 635/667 nm fluorescence, artefact control for SMM control-protein annotation, profiling panel (AID 1131).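 Note: z-score merges 667 nm fluorescence with per-spot signal-to-noise over triplicate slides.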 As to conditions: fibrinogen-A647 binding fluorescence, higher = more signal.
For experiment [5], the target named is Follistatin (Homo sapiens) (UniProt P19883). The experiment can be described thus: FST protein binding to printed compounds – biochemical, small-molecule microarray, 635/667 nm fluorescence, primary screen (AID 1132). The settings on record: 635 nm fluorescence, higher = more signal.
In experiment [6] the target is Fibroblast growth factor 2 (Homo sapiens) (UniProt P09038). The experiment is described as follows: basic fibroblast growth factor binding to printed compounds – biochemical, small-molecule microarray, 635/667 nm fluorescence, primary screen (AID 1133). As to conditions: FGF2, fluorescence 635/667, higher = more signal.
A short description of experiment [7]: JC-1 mitochondrial potential readout, lung cancer cells – cell-based, A549, JC-1 fluorescence, basal, 24 h, 100 nL, profiling panel (AID 1138).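 Note: A549 lung adenocarcinoma cells under basal conditions with no added stimulus; test concentration not given here.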 As to conditions: higher = more signal.
The subject of the next experiment is Lefty1. The experiment can be described thus: Lefty1 protein binding to printed compounds – biochemical, small-molecule microarray, 635/667 nm fluorescence, primary screen (AID 1139). The settings on record: fluorescence 635/667, higher = more signal.
For experiment [8], the system named is wheat germ agglutinin (Triticum aestivum), Alexa647-labelled. The experiment can be described thus: Alexa647-WGA lectin binding to printed small molecules – biochemical, small-molecule microarray, 635/667 nm fluorescence, artefact control for SMM control-protein annotation, profiling panel (AID 1140).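 Note: score merges 667 nm feature emission with signal to noise over triplicate slides.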 As to conditions: WGA-A647 binding, 635 nm fluorescence, higher = more signal.

Experiment [9] concerns the target Luciferin 4-monooxygenase (Photinus pyralis) (UniProt P08659). The experiment is described as follows: inhibition of purified Photinus pyralis luciferase – biochemical, luminescence, purified enzyme, 2006 set, primary screen (AID 1141).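 Note: cell-free assay with purified firefly luciferase at 100 ng per well in PBS; test concentration not given here.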 As to conditions: purified firefly luciferase, SteadyGlo luminescence, 30 min; higher = more signal, called active from +8 up or from −8 down.

Experiment [10] deals with Wnt5a (protein binding on small-molecule microarray). The experiment can be described thus: small molecules binding Wnt5a protein – biophysical, small-molecule microarray, 635/667 nm fluorescence, primary screen (AID 1142).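 Note: fluorescence read at 667 nm with signal to noise per printed feature.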 The settings on record: 635 nm fluorescence, higher = more signal.
Experiment [11] in a line: ATP-based viability of Huh7 replicon cells – cell-based, CellTiter-Glo luminescence, basal, 48 h, cytotoxicity control for HCV replication inhibitor project, primary screen (AID 1143).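 Note: Huh7 hepatoma cells carrying a hepatitis C replication reporter with no stimulus; test concentration not given here.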 The settings on record: higher = more signal, called active from +8 up or from −8 down. (Replicon systems follow genome replication, usually without infectious particles.)
Experiment [12] in a line: Pseudomonas biofilm growth suppression – PAO1 strain, BacTiter-Glo luminescence, LB-PBS, primary screen (AID 1144). The settings on record: P. aeruginosa PAO1 biofilm, 12 h, higher = more signal.
The nature of experiment [13]: basal CRE-LacZ reporter activity in PC12 – cell-based, unstimulated, primary screen (AID 1145). As to conditions: no forskolin, luminescence, 4.5 h, higher = more signal, called active from +8 up or from −8 down.
Experiment [14] is described as follows: forskolin-driven CRE-LacZ activity in PC12 – cell-based, CRE-LacZ reporter, forskolin-stimulated, primary screen (AID 1146).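 Note: PC12 cells with 6xCRE LacZ reporter stimulated by forskolin 10 µM; beta-galactosidase reporter signal reflecting CREB driven transcription.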 The settings on record: luminescence, 4.5 h, higher = more signal, called active from +8 up or from −8 down.
Experiment [15] has as its target Streptavidin (Streptomyces avidinii) (UniProt P22629). The experiment is described as follows: compounds binding control protein streptavidin – biophysical, small-molecule microarray, 635/667 nm fluorescence, artefact control for SMM compound annotation, primary screen (AID 1147).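 Note: signal reflects streptavidin binding to arrayed compounds as a control protein.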 The settings on record: higher = more signal.
Experiment [16] in a line: probe aInhba binding on compound microarray – biochemical, small-molecule microarray, 635/667 nm fluorescence, primary screen (AID 1148).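 Note: score merges 667nm spot fluorescence with signal-to-noise for antibody binding to printed compounds.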 As to conditions: higher = more signal.
Experiment [17] addresses Torsin-1A (Homo sapiens) (UniProt O14656). The experiment can be described thus: TOR1A wild-type binding on microarray – cell lysate, small-molecule microarray, lysate, 635/667 nm, primary screen (AID 1149). The settings on record: COS7 hTOR1A-WT lysate, 635 nm fluorescence, higher = more signal.
Experiment [18] shares this target. The experiment is described as follows: torsin A mutant lysate binding on microarrays – cell lysate, small-molecule microarray, COS7 lysate, 635/667 nm fluorescence, primary screen (AID 1150).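 Note: score pools 667 nm emission and signal to noise measuring lysate protein binding.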 As to conditions: COS7 hTOR1A mutant lysate, 635 nm fluorescence, higher = more signal.
In experiment [19] the test system is Sonic hedgehog protein (Shh). The experiment can be described thus: Sonic hedgehog microarray binding compounds – biochemical, small-molecule microarray, 635/667 nm fluorescence, primary screen (AID 1151).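 Note: Shh protein binding to compounds spotted on small-molecule microarray slides; score combines spot fluorescence intensity with signal-to-noise across triplicate slides.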 The settings on record: 635 nm fluorescence, higher = more signal.

Streptavidin (Streptomyces avidinii), sequence (P22629 whole entry, looked up): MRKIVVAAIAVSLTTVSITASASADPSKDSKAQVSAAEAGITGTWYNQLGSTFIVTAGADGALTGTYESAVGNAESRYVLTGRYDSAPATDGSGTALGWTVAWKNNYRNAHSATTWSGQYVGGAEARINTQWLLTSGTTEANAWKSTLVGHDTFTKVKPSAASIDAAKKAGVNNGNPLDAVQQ
Fibroblast growth factor 2 (Homo sapiens), sequence (P09038 whole entry, looked up): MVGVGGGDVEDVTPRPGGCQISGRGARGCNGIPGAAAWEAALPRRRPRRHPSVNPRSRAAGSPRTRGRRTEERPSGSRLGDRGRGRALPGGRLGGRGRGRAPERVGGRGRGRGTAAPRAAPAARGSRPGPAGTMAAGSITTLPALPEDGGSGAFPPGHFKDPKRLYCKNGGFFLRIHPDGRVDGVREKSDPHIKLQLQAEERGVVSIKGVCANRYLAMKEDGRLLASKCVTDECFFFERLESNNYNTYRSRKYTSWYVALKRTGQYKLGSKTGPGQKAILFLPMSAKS
Torsin-1A (Homo sapiens), sequence (O14656 whole entry, looked up): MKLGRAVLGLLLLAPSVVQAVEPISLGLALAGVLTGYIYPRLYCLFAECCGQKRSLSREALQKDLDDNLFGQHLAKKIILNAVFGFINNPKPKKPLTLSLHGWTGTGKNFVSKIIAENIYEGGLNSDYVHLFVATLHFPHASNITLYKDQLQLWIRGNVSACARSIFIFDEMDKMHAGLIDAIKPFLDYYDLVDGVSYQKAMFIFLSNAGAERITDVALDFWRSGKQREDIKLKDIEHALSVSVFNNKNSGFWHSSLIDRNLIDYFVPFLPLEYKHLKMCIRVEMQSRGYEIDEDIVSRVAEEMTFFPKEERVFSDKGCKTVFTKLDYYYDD
Focal adhesion kinase 1 (Homo sapiens), sequence (Q05397 whole entry, looked up): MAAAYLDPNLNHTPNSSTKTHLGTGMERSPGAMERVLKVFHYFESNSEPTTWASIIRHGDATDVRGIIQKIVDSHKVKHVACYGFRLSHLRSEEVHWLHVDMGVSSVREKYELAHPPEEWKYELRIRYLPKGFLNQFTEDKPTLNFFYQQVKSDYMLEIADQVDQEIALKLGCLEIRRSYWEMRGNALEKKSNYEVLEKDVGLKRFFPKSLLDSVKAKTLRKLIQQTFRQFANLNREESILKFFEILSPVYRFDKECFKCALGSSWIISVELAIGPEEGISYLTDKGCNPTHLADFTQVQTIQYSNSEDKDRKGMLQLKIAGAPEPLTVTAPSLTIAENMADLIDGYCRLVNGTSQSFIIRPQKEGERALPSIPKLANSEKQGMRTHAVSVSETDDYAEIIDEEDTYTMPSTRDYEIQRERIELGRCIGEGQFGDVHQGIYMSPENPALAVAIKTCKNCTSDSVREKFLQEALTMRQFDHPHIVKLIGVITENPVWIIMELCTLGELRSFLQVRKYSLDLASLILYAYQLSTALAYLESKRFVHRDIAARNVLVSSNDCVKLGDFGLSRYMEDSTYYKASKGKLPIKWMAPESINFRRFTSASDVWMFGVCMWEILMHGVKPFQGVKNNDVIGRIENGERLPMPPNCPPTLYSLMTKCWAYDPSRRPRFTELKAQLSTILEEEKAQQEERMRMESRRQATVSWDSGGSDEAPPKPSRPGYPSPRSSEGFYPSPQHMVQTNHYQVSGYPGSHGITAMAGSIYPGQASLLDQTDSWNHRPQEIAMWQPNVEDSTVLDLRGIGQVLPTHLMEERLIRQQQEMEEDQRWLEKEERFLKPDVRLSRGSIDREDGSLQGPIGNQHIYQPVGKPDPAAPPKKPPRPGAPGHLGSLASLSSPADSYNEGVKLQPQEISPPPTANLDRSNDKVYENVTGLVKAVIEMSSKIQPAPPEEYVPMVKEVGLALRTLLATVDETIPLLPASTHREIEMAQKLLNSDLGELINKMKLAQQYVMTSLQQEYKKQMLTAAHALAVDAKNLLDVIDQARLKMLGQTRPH
Luciferin 4-monooxygenase (Photinus pyralis), sequence (P08659 whole entry, looked up): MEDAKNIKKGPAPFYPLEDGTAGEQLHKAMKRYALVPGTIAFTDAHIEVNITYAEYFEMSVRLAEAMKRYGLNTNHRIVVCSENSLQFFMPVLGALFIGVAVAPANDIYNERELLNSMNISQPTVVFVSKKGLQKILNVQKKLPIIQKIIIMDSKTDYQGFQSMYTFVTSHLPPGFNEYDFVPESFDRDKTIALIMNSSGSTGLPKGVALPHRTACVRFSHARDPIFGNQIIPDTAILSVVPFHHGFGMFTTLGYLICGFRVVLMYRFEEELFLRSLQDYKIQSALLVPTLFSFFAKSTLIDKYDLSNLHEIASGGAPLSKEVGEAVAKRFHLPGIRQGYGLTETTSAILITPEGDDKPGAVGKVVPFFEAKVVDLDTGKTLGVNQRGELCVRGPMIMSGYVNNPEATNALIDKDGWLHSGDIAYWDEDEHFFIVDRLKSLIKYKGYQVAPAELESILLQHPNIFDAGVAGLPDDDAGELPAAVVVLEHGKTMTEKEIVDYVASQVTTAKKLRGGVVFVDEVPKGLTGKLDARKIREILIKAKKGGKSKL
Follistatin (Homo sapiens), sequence (P19883 whole entry, looked up): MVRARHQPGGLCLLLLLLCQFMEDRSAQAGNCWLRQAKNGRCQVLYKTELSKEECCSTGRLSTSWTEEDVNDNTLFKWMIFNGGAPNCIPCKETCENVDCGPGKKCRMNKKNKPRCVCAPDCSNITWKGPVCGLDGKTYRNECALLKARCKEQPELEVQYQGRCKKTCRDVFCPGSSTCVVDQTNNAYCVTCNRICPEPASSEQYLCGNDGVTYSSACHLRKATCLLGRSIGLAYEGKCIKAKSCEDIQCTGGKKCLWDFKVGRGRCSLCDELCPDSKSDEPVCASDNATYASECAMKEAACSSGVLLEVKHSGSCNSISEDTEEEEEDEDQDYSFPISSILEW

For the compound `CS(=O)(=O)CCOC(=O)C1=CC(CCCO)=CC(c2cccs2)N(Cc2cccc(OC(F)(F)F)c2)C=C1C(=O)OCCS(C)(=O)=O` (stereo not given), the composite z-score in [1] amounted to 0.97; in experiment [2], 1.03; in [3] it was 0.905; in [4], 0.579; in [5] it was 0.243; in experiment [6], 0.202. Besides, the composite z-score turned out to be 0.578 in the experiment on Lefty1; 1.02 in experiment [8]; 0.141 in [10]; 1.25 in experiment [15]; 0.245 in [16]; 0.972 in the experiment with Torsin-1A (Homo sapiens) [17]. In addition, the composite z-score with Torsin-1A (Homo sapiens) [18] was found to be 0.88; in experiment [19], 0.37. The z-score was 1.64 in [7]; -2.01 (inactive) in experiment [9]; -3.11 (inactive) in experiment [11]; 0.957 (inactive) in experiment [12]; 4.08 (inactive) in experiment [13]; 0.706 (inactive) in experiment [14].

For `C[C@H]1Cc2c(-c3ccccc3)nc3c(c2CO1)CN(CCOc1ccccc1)CC3`, the composite z-score in experiment [1] was found to be 1.08; in experiment [2], 0.576; in experiment [3] it was 0.269; in [4], 0.728; in experiment [5] it was 1.09; in experiment [6], 1.08. Moreover, the composite z-score is 1.11 in the experiment on Lefty1; 0.253 in experiment [8]; 0.379 in experiment [10]; 0.277 in [15]; -0.0313 in [16]; 0.132 with Torsin-1A (Homo sapiens) [17]. Further, the composite z-score with Torsin-1A (Homo sapiens) [18] was 0.565; in experiment [19], 1.17. In addition, the z-score is 3.24 in [7]; -1.41 (inactive) in experiment [9]; -0.239 (inactive) in experiment [11]; -0.888 (inactive) in experiment [12]; 2.92 (inactive) in [13]; -1.46 (inactive) in [14].

As to `COC(=O)[C@@H]1N=C(c2ccc(OCCCO)cc2)O[C@@H]1c1ccccc1N=[N+]=[N-]`, the composite z-score in experiment [1] is 1.99; in experiment [2], 1.21; in [3], 0.942; in [4], 0.077; in experiment [5], 0.499; in [6] it was -0.253. In addition, the composite z-score was -0.394 with Lefty1; 1.04 in experiment [8]; 0.122 in experiment [10]; 0.937 in experiment [15]; 0.168 in [16]; 0.131 with Torsin-1A (Homo sapiens) [17]. Also, the composite z-score with Torsin-1A (Homo sapiens) [18] was 0.51; in [19], -0.0259. Moreover, the z-score in experiment [7] is 0.484; in experiment [9], -17.9 (active); in experiment [11], -2.72 (inactive); in experiment [12] it was -0.943 (inactive); in [13], 1.7 (inactive); in experiment [14], -0.826 (inactive).

In the case of `COc1cccc([C@H]2Oc3ccc(OC)cc3C(=NOC(C)CN3CCCc4nc(C)c(C)cc43)[C@@H]2O)c1` (stereo not given in full), the composite z-score in experiment [1] is 2.41; in experiment [2], 0.857; in experiment [3], 0.394; in experiment [4], -0.712; in experiment [5] it was 0.073; in experiment [6], 0.125. The composite z-score in the experiment on Lefty1 was 0.809; in experiment [8], -0.299; in experiment [10], 0.35; in experiment [15], -0.504; in experiment [16], 0.0442; with Torsin-1A (Homo sapiens) [17], 0.433. The composite z-score was found to be 0.27 in the experiment with Torsin-1A (Homo sapiens) [18] and 0.478 in experiment [19]. Moreover, the z-score is 0.128 in experiment [7]; 0.149 (inactive) in experiment [9]; -0.252 (inactive) in [11]; 1.28 (inactive) in experiment [12]; 2.71 (inactive) in [13]; -0.0145 (inactive) in experiment [14].

As for `CCOC(=O)[C@H](Cc1ccccc1)NC(=O)CCC1CC(OC(=O)NCCc2ccc(F)cc2)CC2(CCCC(COC(=O)NCC(c3ccccc3)c3ccccc3)O2)O1` (stereo not given in full), the composite z-score amounted to 0.999 in experiment [1]; 0.517 in [2]; 0.111 in [3]; 0.7 in experiment [4]; 0.831 in experiment [5]; 0.563 in experiment [6]. Moreover, the composite z-score is 0.68 in the experiment with Lefty1; 0.554 in experiment [8]; 0.0879 in experiment [10]; 0.388 in [15]; -0.248 in [16]; -0.0715 with Torsin-1A (Homo sapiens) [17]. Further, the figures for the composite z-score (with Torsin-1A (Homo sapiens) [18]; in [19]) were 0.656 and 0.719, respectively. Moreover, the z-score is 0.597 in experiment [7]; 0.715 (inactive) in experiment [9]; -0.792 (inactive) in [11]; 0.338 (inactive) in experiment [12]; 0.286 (inactive) in experiment [13]; 1.23 (inactive) in experiment [14].
